Measured values reported in PubChem BioAssay AID488890 (Southern Research Specialized Biocontainment Screening …, 2010).
In all, about 320,000 compounds went through this assay and about 1,300 (0.41%) were called active. About 3% were inconclusive and are not listed. The rule behind the calls is not given here. Not all results are given here. Measured potencies and affinities stand elsewhere.

Test: growth inhibition of non-replicating M. tuberculosis (AID 488890);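 note: plate controls were DMSO cells for no effect and high antibiotic wells for full effect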
Conditions: Mycobacterium tuberculosis non-replicating, at 25 µM, stronger effect = higher value

| Compound | inhibition [%] |
| --- | --- |
| COc1cc(/C=N/Nc2ccc(Cl)c(C(=O)O)c2)ccc1OC(=O)c1ccc(F)cc1 | 52.6 |
| O=C(NC(NNc1ccc([N+](=O)[O-])cc1)(C(F)(F)F)C(F)(F)F)c1ccc(F)cc1 | 29.8 |
| O=C(NN=C1CCCCCC1)c1ccncc1 | 70.4 |
| CC(C)c1ccc2[nH]c3c(c2c1)CCCC3=O | 6.88 |
| O=C(N/N=C1\CCCc2c1[nH]c1ccc([N+](=O)[O-])cc21)c1ccncc1 | -12.5 |
| Nc1ccc(C(=O)N/N=C2\CCCc3c2[nH]c2ccccc32)cc1 | 19.8 |
| CC1=C(/C=C/C(C)=C/C=C/C(C)=C/C(=O)O)C(C)(C)CCC1 | 15.6 |
| CC1=C(/C=C/C(=O)O)C(C)(C)CCC1 | 13.1 |
| CC(/C=C/c1ccc2c(c1)OCO2)=N\NC(=O)c1cccc([N+](=O)[O-])c1 | 68.6 |
| C/C(=N\NC(=O)c1cccc([N+](=O)[O-])c1)c1ccncc1 | 8.18 |
| COc1cc(NC(=O)CN2CCN(c3ccccc3)CC2)c(C)cc1[N+](=O)[O-] | -14 |
| O=C1C(c2ccccc2)=C(N2CC2)c2ccccc21 | 15.4 |
| Nc1c(C(=O)c2ccccc2)sc2c1c(=O)[nH]c(=O)n2-c1ccccc1 | 6.25 |
| CCOC(=O)c1nn(-c2ccc(F)cc2)c2nc(Nc3ccccc3)cc(=O)n12 | 75.5 |
| CCOC(=O)c1nn(-c2cccc(Cl)c2)c2nc(Nc3ccccc3)cc(=O)n12 | 63.6 |
| Cc1cc(C(=O)N2CCCC(N3CCN(c4ccccc4C)CC3)C2)n(C)n1 (centres undefined) | 8.85 |
| CCN1CCN(C2CC(=O)NC2=O)CC1 (centres undefined) | -2.18 |
| Cc1ccc(NC(=O)C2CCN(C(=O)N3CCOc4ccccc43)CC2)cc1 | 25.7 |
| Oc1ccc2ccccc2c1CN1CCCC1 | 21.4 |
| Oc1ccc(Br)cc1CN1CCCCCCC1 | 8.51 |
| O=C(NC1CCCCC1)C1CCCN(S(=O)(=O)c2cccc3cccnc23)C1 (centres undefined) | -8.57 |
| CCOC(=O)c1cc(=O)cc(C(=O)OCC)o1 | -3.36 |
| CCOC(=O)c1cc(=O)c2c([N+](=O)[O-])ccc(OC)c2o1 | -14.2 |
| COc1cccc(C(=O)NCC(=O)NCc2cc(=O)n(C)c(=O)n2C)c1OC | -9.9 |
| O=C1CNC(=S)N1C1CCCCCC1 | 0.27 |
| O=C(CCN1C(=O)S/C(=C/c2ccc(F)cc2)C1=O)Nc1ccc(O)c(C(=O)O)c1 | -1.86 |
| O=C(CCN1C(=O)S/C(=C\c2ccc(F)cc2)C1=O)Nc1ccc(O)cc1C(=O)O | 24.1 |

| Compound | inhibition [%] |
| --- | --- |
| CCCn1c(=O)c2ccccc2n2c(SCc3nnc(-c4ccccc4Br)o3)nnc12 | -5.68 |
| COC(=O)c1ccn(-c2nc(-c3ccco3)cc(C(F)(F)F)n2)n1 | -17.4 |
| O=C(COc1ccccc1Cl)c1ccc2c(c1)CCCC2 | 38.7 |
| Cc1ccc(NC(=O)CCc2ccc(C)o2)c(C)c1 | 68.3 |
| Cc1ccc(CCC(=O)Nc2ccc(N(C)C)cc2)o1 | 39.5 |
| Cc1ccc(CCC(=O)Nc2ccc(Cl)cc2)o1 | 79.5 |
| Cc1ccc(CCC(=O)Nc2ccc([N+](=O)[O-])cc2Cl)o1 | 75.5 |
| Cc1ccc(C)c(NC(=O)CCc2ccc(C)o2)c1 | 79.3 |
| Cc1cccc(NC(=O)CCc2ccc(C)o2)c1 | 25.7 |
| Cc1cccn2c(=O)c3cc(S(=O)(=O)c4ccccc4)c(=N)n(Cc4cccnc4)c3nc12 | -4.09 |
| Cc1ccc(C(=O)N2CCC(C(=O)Nc3cccc([N+](=O)[O-])c3)CC2)cc1 | 28.6 |
| Cc1ccccc1NC(=O)Cn1nc(C(=O)O)c2ccccc2c1=O | -3.67 |
| Cc1ccc(C)c(-n2c(-c3csc(C)c3)n[nH]c2=S)c1 | 11.6 |
| CCCC(=O)Nc1ccc(C2C(=O)c3ccccc3C2=O)cc1 | -4.62 |
| O=C(Nc1ccc(N2CCN(C(=O)c3ccccc3)CC2)cc1)c1ccc2c(c1)OCO2 | 13.6 |
| CCOC(=O)N1CCC(NC(=O)CN(C)S(=O)(=O)c2cc3c(cc2Cl)NC(=O)CO3)CC1 | 31.8 |
| CCOC(=O)N1CCC(NS(=O)(=O)c2cc3c(cc2C)NC(=O)CO3)CC1 | 8.95 |
| O=C1NCC(O)=C1C=NCCO | -6.04 |
| Oc1ccccc1N=Cc1ccc[nH]1 | 72.2 |
| CCOc1ccc(NC(=O)CSc2nc(-c3cccs3)cc(C(F)(F)F)n2)c([N+](=O)[O-])c1 | 7.92 |
| CCN(CC)C(=O)CSc1nc2c(c(-c3cccnc3)c1C#N)CCCC2 | 24 |
| CN(c1ccccc1)S(=O)(=O)c1ccc(C(=O)OCC(=O)NCc2ccco2)cc1 | 18.2 |
| Cc1cc(C(=O)N/N=C/c2ccc([N+](=O)[O-])cc2)c(C)o1 | -13.2 |
| Nc1nonc1C(=O)N/N=C/c1ccc(-c2cccc([N+](=O)[O-])c2)o1 | -4.42 |
| Cc1ccc(/C=N/NC(=O)c2cc(C)oc2C)o1 | 3.1 |
| O=C(N/N=C/c1ccc([N+](=O)[O-])cc1)c1ccc(NS(=O)(=O)c2cccs2)cc1 | 17.2 |
| Nc1nonc1C(=O)N/N=C/c1ccc(Br)o1 | -9.49 |
